An excerpt weighted towards active compounds, which were near 21% of everything screened.
Cycloheximide cs: counter-screen hit for Shiga toxin inhibitors, cycloheximide; max response, %; 300,000 compounds, 12% hits; AID 2314; cell reporter, cycloheximide protein synthesis inhibition counterscreen; in the data active means max response mostly above about 13%, no sharp cut-off; inactive means mostly below about 14%; further: read at 38.3 µM for the half of the compounds with a filed dose
Shiga inhibitor: inhibitors of Shiga toxin in Vero cells | Vero cells, Shiga toxin protein synthesis inhibition reporter | inhibition, % at 38.7 µM | 290,000 compounds, 9.2% hits; in the data active means inhibition mostly above about 28%, no sharp cut-off; inactive means mostly below about 43%
NS1 function inh: inhibitors of influenza NS1 protein function; 270,000 compounds, 0.4% hits; Potency, µM (series often up to 46.1 µM); calls by dose curve; further: actives are rising curves; nearly all actives have a fitted effect of over 50% in size
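Recovery from NS1-induced slow growth read by OD600 in budding yeast switched to galactose assay medium (pH 6.0, -URA) at 1:100 dilution. Compound 23 nl per well; the matching strain lacking NS1 serves as control.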
Pf growth 48h: inhibits P. falciparum growth in the first generation, 48 h; 310,000 compounds, 5.9% hits; Potency, µM (titrated, usually from 28.7 µM), hits mostly inhibitors; P. falciparum luciferase growth in erythrocytes, 48 h
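Read-out is firefly luciferase luminescence from an integrated reporter in P. falciparum, so falling signal marks reduced parasite growth. Infected erythrocytes were at 2% hematocrit and 0.1% parasitemia (final) in Albumax-supplemented RPMI 1640.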
Pf growth 96h: P. falciparum growth inhibition at 96 hours; Potency, µM (series often up to 28.7 µM), most hits filed as inhibitors; P. falciparum luciferase reporter growth, 96 h; AID 504834; 320,000 compounds, 6.9% hits
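Luminescence readout: decreased luciferase signal marks inhibited growth of reporter-expressing P. falciparum in infected red cells (2% hematocrit, 0.05% parasitemia final), exposed to compound two generations (96 h, 37 C, 5% CO2).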
Each line names hits and unclear results; the compound was inactive in the other large screens. Unless noted, the call rests on the fitted dose curve; in most records, active means well fitted inhibition curve with a large enough effect; inconclusive means small, poorly fitted or top-dose-only effect, or another doubt; inactive means no such curve, though single readings can be large or run the other way.

Cc1cccc(N2CCc3c2nc2ccc(Br)cc2c3N)c1	Cycloheximide cs 16, Pf growth 48h inconclusive
O=C(O)C(Cc1ccccc1-c1ccccc1)C(=O)O	none
O=C(c1cccc(Cl)c1)N1CCCc2ccccc21	none (no result: Shiga inhibitor)
O=C(NCCc1ccc(F)cc1)c1coc(=O)c(Br)c1	none
NS(=O)(=O)c1ccc(CCNC(=O)C2CCCO2)cc1 (stereo unspecified)	Pf growth 96h inconclusive
Cc1cc(C(=O)COC(=O)C2CCN(C(=O)c3ccc(Cl)cc3)CC2)c(C)n1CC1CCCO1 (stereo unspecified)	Cycloheximide cs 66, Shiga inhibitor 100 (no result: NS1 function inh)
CNS(=O)(=O)c1ccc(C)c(S(=O)(=O)NC)c1	none
CCCc1cc(=O)oc2c3c(cc(OCC(=O)NCCN4CCOCC4)c12)OC(C)(C)CC3	Pf growth 48h inconclusive, Pf growth 96h 9.28µM
O=C(N/N=C/c1ccc(Cl)cc1Cl)c1cccc(F)c1	Cycloheximide cs 32.9, Shiga inhibitor 137.0
O=C(CN(CCc1ccccc1)C(=O)c1csnn1)NC1CCCC1	none
COc1cc(SC)ccc1C(=O)NCCCn1ccnc1	none
CCOc1cccc(CN2CCC(N3CCC(C(=O)NCC4CCCO4)CC3)CC2)c1 (stereo unspecified)	none
CC(=O)Nc1sc(N/N=C/c2ccccc2)nc1-c1ccc(C)cc1	Cycloheximide cs 18, Pf growth 48h 7.4µM, Pf growth 96h inconclusive
Cc1ccc(-c2csnn2)cc1	none
O=C(COc1cc(O)c2c(=O)cc(-c3ccccc3)oc2c1)c1ccccc1	none
COc1ccc(CCN2CC(C(=O)NCc3ccccc3)CCC2=O)cc1 (stereo unspecified)	none
O=C(NNc1nc2ccccc2nc1C(F)(F)F)c1ccccc1	none
COc1ccc(C(=O)NCCn2cc(SCC(=O)NCC3CCCO3)c3ccccc32)cc1OC (stereo unspecified)	Pf growth 48h 8.28µM, Pf growth 96h 6.57µM
CC(C)OC(=O)CSc1nnnn1-c1ccc2c(c1)OCCO2	Cycloheximide cs 35, Shiga inhibitor 64, Pf growth 96h inconclusive
CC(=O)N1CCc2c(sc(NC(=O)c3ccc4c(c3)OCCO4)c2C#N)C1	Cycloheximide cs 13, Pf growth 48h inconclusive
O=C(Nc1ccc(Cl)c(Cl)c1)Nc1ccccn1	Cycloheximide cs 46, Shiga inhibitor 66
O=C(NCC1CCCO1)c1ccc(S(=O)(=O)N2CCC(c3nc4ccc(Cl)cc4[nH]3)CC2)cc1 (stereo unspecified)	Pf growth 48h 13µM
O=C(Nc1ccc(Cl)cc1)Nc1csc([N+](=O)[O-])c1	Cycloheximide cs 30, Shiga inhibitor 100, Pf growth 48h inconclusive, Pf growth 96h inconclusive
NC(=O)c1ccccc1OCC(=O)Nc1ccc2c(c1)CCC2	none (no result: Cycloheximide cs, Shiga inhibitor, NS1 function inh)
NC(=O)COc1ccc(-c2noc(COc3ccccc3[N+](=O)[O-])n2)cc1	none (no result: NS1 function inh)
NC(=O)NC(=O)Nc1ccccc1Cl	Pf growth 96h 10µM
C[C@H](NC(=O)COc1ccc(Cl)cc1)C(=O)N1CCC2(CC1)NCCc1[nH]cnc12	none
Cc1cccc(-n2nnnc2SCC(=O)NCC2(N3CCOCC3)CCCCC2)c1C	Pf growth 48h 12µM, Pf growth 96h inconclusive (no result: Cycloheximide cs, Shiga inhibitor, NS1 function inh)
CCn1nc(C)c(C2C(C#N)=C(N)OC3=C2C(=O)CC(C)(C)C3)c1C (stereo unspecified)	Pf growth 96h inconclusive
CC(C)C[C@@H](CSc1ccc(Br)cc1)N1CCN(C)CCC1=O	Cycloheximide cs 40, Shiga inhibitor 57, NS1 function inh inconclusive, Pf growth 96h inconclusive
O=C(COc1ccc2ccccc2c1)N1CCN(C(=O)c2ccco2)CC1	none (no result: NS1 function inh)
CN(C)C(/C=C/Nc1ccc(O)cc1)=C(C#N)C#N	Pf growth 48h inconclusive, Pf growth 96h 9.28µM (no result: NS1 function inh)
Cc1nc2cc(F)ccc2n1C1CCN(Cc2nnnn2CCc2ccccc2)CC1	Pf growth 48h 9.3µM, Pf growth 96h inconclusive
Nc1c2c(nc3ccc(Br)cc13)N(C1CCCCC1)CC2	Pf growth 48h inconclusive, Pf growth 96h 10µM (no result: NS1 function inh)
COc1ccc(-c2cc(C(=O)Nc3ccccc3O)c3ccccc3n2)cc1OC	Pf growth 48h inconclusive
O=C1c2ccccc2C(Nc2cccnc2)N1Cc1ccccc1 (stereo unspecified)	Pf growth 96h 10.4µM (no result: Pf growth 48h)
O=C(CO/N=C/c1ccccc1)N1c2ccccc2Oc2ccccc21	Pf growth 48h 11.7µM, Pf growth 96h inconclusive
COc1cccc(C(=O)Nc2cccc(SC)c2)c1	Cycloheximide cs 18.7, Shiga inhibitor 62.7
COC(=O)c1ccc(CSc2nnc(CNC(=O)COc3ccc(Cl)cc3)o2)o1	Pf growth 96h 5.86µM
Cc1ccc(NC(=O)c2ccc3[nH]c(=O)c(=O)[nH]c3c2)nc1	none
N#C/C(=N\Nc1cccc2ccccc12)c1nnc2n1CCCCC2	Cycloheximide cs 13.8
CCNC(=O)n1cc(-n2cncn2)c(-c2ccccc2)n1	none
CSCC[C@H](N)C(=O)N1CCC(C(=O)N[C@H](C)C(=O)Nc2ccc(C(C)C)cc2)CC1	none
COc1cccc(C(=O)Nc2cccc3ccccc23)c1	none
CSc1nc(NCC(C)O)c2c3c(sc2n1)CN(C)CC3 (stereo unspecified)	Pf growth 48h inconclusive, Pf growth 96h 6.6µM
O=S1(=O)CCN(Cc2ccccn2)CC1	Pf growth 96h inconclusive
CC(C1CC1)N(Cc1ccccc1)C(=O)NC(=O)c1ccccc1 (stereo unspecified)	none (no result: NS1 function inh)
CCC1CCC2(CC1)NC(=O)N(CC(=O)Nc1cc(C)on1)C2=O (stereo unspecified)	none
O=S(=O)(NCCC1=CCCCC1)c1ccc(F)cc1	none
CCOc1cc(C2NC(=O)N(C)C(C)=C2C(=O)OC)cc(Br)c1O (stereo unspecified)	Pf growth 48h 13.1µM
COc1ccc(CCNC(=O)c2nnn(-c3cc(C)cc(C)c3)c2N)cc1OC	Pf growth 48h inconclusive, Pf growth 96h 3.7µM
COc1ccc(Nc2ncnc3sccc23)cc1	Cycloheximide cs 31, Shiga inhibitor 72
C=CCn1cnc2c(c1=O)c1nc3ccccc3nc1n2/N=C/c1ccccn1	Pf growth 96h 1.9µM
Cc1ccc(CCNC(=O)C2CCCN(S(=O)(=O)N3CC(C)CC(C)C3)C2)cc1 (stereo unspecified)	none
C=C1CC2C(CCC3(C)C2CCC3(O)C(C)=O)C2(C)CCC(=O)C=C12 (stereo unspecified)	Pf growth 48h inconclusive
CCc1cccc(CC)c1NC(=O)COC(=O)CCc1cc(OC)c(OC)c(OC)c1	none

Screens (PubChem BioAssay)
